B2AR arrestin – agonists driving beta-arrestin recruitment to human beta2-adrenergic receptor; beta-arrestin recruitment to beta2AR, cell-based reporter; Potency, µM (top dose mostly 46.1 µM), inactives show at the top dose activation, most hits filed as activators; 330,000 compounds, 0.02% hits;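 further: potency means the concentration at half of the fitted maximal effect; 0% = DMSO controls and full agonism = EC100 isoproterenol or metaproterenol; nearly all actives have a fitted effect of over 65% in size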
D3 ag – agonists of human D3 dopamine receptor; AID 652048; D3R DiscoveRx beta-arrestin cells, luminescence, 90 min; P35462; 410,000 compounds, 0.58% hits; max activation, %; in the data active means max activation above about 30%; further: 0% is about no effect
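Cells at 1500/well, incubated overnight, then treated with pinned compounds (dopamine as control) for 90 min at 37 degrees C. DiscoveRx reagent added for 30 - 60 minutes at room temperature; luminescence read.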
mIDH1 inhibitor – inhibitors of human mutant IDH1 R132H; IDH1-R132H enzyme, NADPH consumption, diaphorase/resazurin fluorescence; AID 602179; Potency, µM (series often up to 76.6 µM), inactives show top-dose activity change, negative = inhibition, hits mostly inhibitors; 390,000 compounds, 0.093% hits; further: potency means the concentration at half of the fitted maximal effect; on the % scale 0 is the no-effect control and ±100 the full control effect; nearly all actives have a fitted effect of over 65% in size
Target sequence (O75874 whole entry R132H, stated change not applied): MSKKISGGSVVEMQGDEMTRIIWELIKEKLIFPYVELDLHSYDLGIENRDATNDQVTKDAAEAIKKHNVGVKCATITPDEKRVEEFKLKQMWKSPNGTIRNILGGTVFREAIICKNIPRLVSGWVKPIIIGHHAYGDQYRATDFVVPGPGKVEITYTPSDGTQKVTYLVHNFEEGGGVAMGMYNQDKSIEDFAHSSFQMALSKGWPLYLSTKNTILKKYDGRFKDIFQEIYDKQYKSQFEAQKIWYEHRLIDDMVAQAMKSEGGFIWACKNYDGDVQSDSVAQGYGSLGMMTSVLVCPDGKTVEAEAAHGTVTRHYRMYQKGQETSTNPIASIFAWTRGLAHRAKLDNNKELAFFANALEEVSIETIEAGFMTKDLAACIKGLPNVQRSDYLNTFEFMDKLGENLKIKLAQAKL
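IDH1-R132H (0.5 ug/mL) preincubated 30 min with compound, then NADPH (0.016 mM) and alpha-KG (2 mM) added; 80 min at RT, pH 7.5. Remaining NADPH coupled via diaphorase/resazurin to fluorescence (540/590 nm); concentration-response curves normalized to no-enzyme control.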
a7 integrin act – activates integrin-mediated alleviation for muscular dystrophy; 350,000 compounds, 0.064% hits; Potency, µM (titrated, usually from 38.3 µM), for inactives: at the highest dose activation, most hits filed as activators; alpha7betagal myoblasts, beta-gal FDG fluorescence, 48 h;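 further: potency means the concentration at half of the fitted maximal effect; 100% = response of the positive control SU9516; nearly all actives have a fitted effect of over 60% in size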
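Alpha7betagal+/- myoblasts (passage 13) were plated 16-24 hr, then exposed to compounds (1:260 dilution of DMSO stock) for 48 hours at 37C. After MPER lysis, β-galactosidase reporter activity was read as FDG fluorescence (ex 480/em 540) after 30 minutes.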
DRD3 antagonist – antagonists of human D3 dopamine receptor. P35462. D3R cells, DiscoveRx beta-arrestin luminescence, antagonist mode; active compounds read low. max response, negative = inhibition, %. 360,000 compounds, 2.5% hits; in the data active means max response below about -50%; inconclusive means no clear call, values can overlap the other calls; further: on the % scale 0 is the no-effect control and ±100 the full control effect
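Cells plated overnight at 1500 cells/well, then exposed to library compounds with dopamine controls for 90 minutes at 37 degrees C. DiscoveRx reagent added for 30–60 minutes at room temperature; luminescence read, quantitative HTS format.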
The depositor's hits bear a star; ? = inconclusive; · = not tested or not shown. A selection: hits, their analogues and other compounds. The true share with any hit is near 2.9%. Unless noted, the call rests on the fitted dose curve; in most records, active means well fitted curve in the direction sought with a large enough effect; inconclusive means small, poorly fitted or top-dose-only effect, or another doubt; inactive means no such curve, though single readings can be large; an effect the other way counts as inactive or inconclusive.

SMILES | B2AR arrestin | D3 ag | mIDH1 inhibitor | a7 integrin act | DRD3 antagonist
Cc1ccc(-c2noc(CN(C3CCCCC3)S(=O)(=O)c3ccc(C)cc3)n2)cc1 | · | -2 | -11% | · | ·
CN(C)S(=O)(=O)c1cccc(C(=O)Nc2ccc3c(c2)CCC3)c1 | 0% | -11 | 4% | 2.8µM* | 1
Fc1cccc(CNc2ncnc3ccc(-c4cccc(Cl)c4)cc23)c1 | 0% | · | · | · | ·
Cc1cc(C)cc(NC(=O)c2sc3nc4n(c(=O)c3c2C)N=C(c2ccc(F)cc2)CS4)c1 | · | -9 | 12% | · | ·
C[C@]12CC[C@H]3[C@@H](CCC4=CC(=O)CC[C@@]43C)[C@@H]1CC[C@@H]2C(=O)CO | -1% | -91 | -13% | · | -88*
COc1ccccc1NC(=S)NNC(=O)c1ccccc1 | · | 0 | 12% | -3% | -72*
CCOc1cc(/C=C2\CN(C)C/C(=C\c3ccc(O)c(OCC)c3)C2=O)ccc1O | 0% | -12 | -1% | -53% | -52*
CCC(=O)Nc1ccccc1-c1nc2ccccc2n(C(C)C(=O)Nc2ccc(OC)cc2)c1=O (configuration not stated) | · | -4 | 21% | · | ·
CCOC(=O)c1sc(=S)n(-c2ccccc2)c1SC | 0% | 3 | 1% | -21% | 5
Cc1ccc([C@@H]2CC=C(C(=O)O)[C@H](c3ccc(C(C)(C)C)cc3)N2S(=O)(=O)c2ccc(C)cc2)cc1 | -1% | 30* | 9% | -11% | 0
C1=C(CCNc2nnnn2-c2ccccc2)CCCC1 | 0% | -8 | -4% | -56% | -61*
CCOC(=O)CNC(c1ccccc1)c1cc(Br)ccc1NC(=O)c1ccc(Cl)cc1 (configuration not stated) | · | -7 | -8% | · | ·
O=C(CN1C2CCCC1CC(NC(=O)c1ccccc1)C2)Nc1ccccc1 (configuration not stated) | 0% | -12 | 0% | 0% | -26
CC(=O)Nc1ccc(N(C(=O)Cc2c[nH]c3ccccc23)C(C(=O)NC2CCCCC2)c2ccco2)cc1 (configuration not stated) | -1% | -5 | -1% | -11% | -15
CCC(C)NC(=O)c1ccc2c(c1)N=C(C)c1cc(C)ccc1S2 (configuration not stated) | · | -16 | -1% | · | ·
COc1cccc2c1O/C(=N\O)C(C(=O)Nc1cccc(Br)c1)C2 (configuration not stated) | 0% | 0 | 3% | 14% | -54*
CCOc1ccc(NC(=O)c2sc(-n3nc(C)c(Cc4ccc(Cl)cc4)c3C)nc2C)cc1 | · | -3 | -14% | · | ·
CCOC(=O)c1cccc(NC(=O)c2cc(C)nc3c2c(C)nn3-c2ccc(C)cc2)c1 | · | 13 | 7% | · | ·
COc1ccc(OCC(O)CN2CCN(c3ccccc3)CC2)cc1 (configuration not stated) | ? | 27 | -12% | -5% | ?
COc1ccc(-c2csc(C(C)(NC(C)=O)c3ccc(OC)cc3)n2)cc1 (configuration not stated) | · | -10 | · | · | -51*
COCCCn1cc(CN2CC(N3CCN(C)CC3)CS2(=O)=O)nn1 (configuration not stated) | · | 5 | · | · | -16
CC(=O)Nc1cccc(N2C(=O)CC(N3CCC(C(=O)N4CCCCC4)CC3)C2=O)c1 (configuration not stated) | 0% | 4 | 3% | 7% | -59*
CN(Cc1ccccc1)C(=O)c1[nH]cnc1C(=O)NCc1ccc(CNC(=O)OC(C)(C)C)cc1 | 0% | 70* | 3% | -12% | 78
COc1ccc2nc3sc(C(=O)NCCN4CCc5ccccc5C4)cc3cc2c1 | 1% | -51 | 8% | -31% | -68*
Cc1c(Cl)cccc1NC(=O)N1CCC(CN2CCCC2)CC1 | · | -5 | 0% | · | ·
